# Reference: PubChem BioAssay (NCI)
# About 83,000 compounds went through this panel and 20% of them were active in at least one assay; those are over-represented in the sample as a whole.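 In brief: 96-well plates, 48 h treatment, single concentration, percent growth endpoint.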 Values without a mark were called inactive. Active and inactive are the calls of the source.
# Test system: SN12C renal
# Experiment: NCI-60 one-dose screen, 48 h (100 = growth as untreated, 0 = no growth, -100 = all killed)
# Conditions: 10 µM unless noted
# Method: Growth inhibition of the SN12C human tumor cell line is measured as a screen for anti-cancer activity. Cells are grown in 96 well plates and exposed to the test compound for 48 hours. Compounds are tested at a single concentration, which is 10^-5 M for most compounds. The reported endpoint is percent growth (GI% or GIPRCNT), where numbers from 0 - 100% represent growth inhibition, and numbers from -100% - 0 represent cell death. For example, a value of 40 represents 60% growth inhibition. A value of 0 means no net growth occurred over the course of the experiment. A value of -40 indicates 40% of cells at the beginning of the experiment died by the end of the experiment. A value of -100 means all cells are dead at the end of the experiment.
# NCI-60 Human Tumor Cell Lines Screen was performed using the standard one-dose NCI protocol, which is described in more detail at https://dtp.cancer.gov/discovery_development/nci-60/default.htm.
# Compounds with GIPRCNT values below 10 were considered active. Activity score was based on GIPRCNT using the following formula: […]
# Score is 0 for GIPRCNT values of 100 or above, 50 for GIPRCNT values of 0, and 100 for GIPRCNT values of -100.
row,SMILES,growth
1,CC(=O)c1c(O)c(C)c(O)c2c1OC1=CC(=O)C(C(C)=O)C(=O)C12C (stereo not given),143%
2,O=C1C=CC(=O)N1C1CCCCCCCCCCC1,82.9%
3,O=C1CSC(=S)N1Cc1cccnc1,103%
4,Cc1cc(=O)oc2cc(O)cc(O)c12,102%
5,O/N=C1\c2ccccc2-c2ccc(F)cc21,94.4%
6,CC1(C)N=c2cc3c(cc2N1c1ccc(Cl)cc1)=Nc1ccccc1N3c1ccc(Cl)cc1,75.7%
7,Cc1cc(C)c([I+]c2c(C)cc(C)cc2C)c(C)c1,-66.2% (active)
8,COC(=O)[C@]1(C)CCC[C@]2(C)c3ccc(C(C)C)cc3C(=O)[C@@H](Br)[C@@H]12,96.1%
9,CCC(=O)c1cc([N+](=O)[O-])c(Br)s1,103%
10,O=C1C(=O)c2cc([N+](=O)[O-])ccc2-c2ccccc21,-88.9% (active)
11,O=C(c1ccccc1)C(Br)C(Br)c1ccccc1 (stereo not given),104%
12,CCOC(=O)C1=NN(c2ccccc2)C(=O)/C1=C\N1C(=O)/C(=C/c2cccc(O)c2)SC1=S,82.3%
13,CC1=CC(=NC(=O)CBr)C=C/C1=N\S(=O)(=O)c1ccccc1,14.1%
14,O=[N+]([O-])c1ccc(C2N(Cc3ccc(Cl)cc3)CCN2Cc2ccc(Cl)cc2)cc1,90.7%
15,N#CC1c2ccccc2C=CN1C(=O)CCCl (stereo not given),107%
16,CCOc1ccc(C(C[N+](=O)[O-])Sc2ccccc2N)cc1 (stereo not given),65%
17,Cn1ccc(=Nc2ccc(NC(=O)c3ccc(N=c4ccn(C)c5ccc([N+](=O)[O-])cc45)cc3)cc2)cc1,45.3%
18,Cc1nc([N+](=O)[O-])c(Sc2nncc(-c3ccccc3)n2)n1C,86.8%
19,CC1(C)CCCC2=C1C(=O)N(SC(Cl)(Cl)Cl)C2=O,93.4%
20,COc1cc(NC(=O)C2=C(C)NC(C)=C(C(=O)Nc3cc(OC)c(Cl)cc3OC)C2c2cccc([N+](=O)[O-])c2)c(OC)cc1Cl,32.2%

row,SMILES,growth
1,CCCc1cc(=O)oc2c3c(c4c(c12)OC(C)(C)CC4)OC(C)[C@H](C)[C@@H]3O (stereo not given in full),81%
2,CCCOS(=O)(=O)c1ccccc1,103%
3,Cc1ccc(/C=C2\CNC/C(=C\c3ccc(C)cc3)C2=O)cc1,-61.3% (active)
4,[Cl-].[Rh+3].c1ccc(-c2ccnc3c2ccc2c(-c4ccccc4)ccnc23)cc1.c1ccc(-c2ccnc3c2ccc2c(-c4ccccc4)ccnc23)cc1.c1ccc(-c2ccnc3c2ccc2c(-c4ccccc4)ccnc23)cc1,85.8%
5,CCOC(=O)c1cc(CC)sc1NC(=O)CC(C)=O,53%
6,CN1CSC(=S)N(Cc2ccccc2)C1,99.9%
7,COC(=O)c1nc(=S)[nH]c(C(=O)OC)c1C(=O)c1ccc(Cl)c(Cl)c1,102%
8,CCCCCCCCCCCC(=O)OC(C)C(=O)NCCCC (stereo not given),102%
9,N#C/C(=N\Nc1ccc(Cl)cc1)C(=O)C1CC1,41.4%
10,S=C=Nc1ccc(N2CCOCC2)cc1,104%
11,O=C(/C=C/c1ccccc1)c1ccccc1O,92.1%
12,CCCCCCCCCCCCSC(=N)N,51.3%
13,N#CC(I)CS(=O)(=O)c1ccccc1 (stereo not given),93.4%
14,O=[N+]([O-])c1ccc(N2CCN(Cc3ccccc3)CC2)c2c1no[n+]2[O-],19.1%
15,O=C1C=CC(=O)N1c1cccc2c1CCCC2,97.2%
16,CCc1oc2ccccc2c1C(=O)c1cc(Br)c(O)c(Br)c1,78.4%
17,CCCCCCCCC(=O)OCCCC(CCC(CCC1CCCO1)OC(=O)CCCCCCCC)OC(=O)CCCCCCCC (stereo not given),92.9%
18,CCOC(=O)C1(C)CCCC1N (stereo not given),101%
19,CCN(CC)CCNc1ccc([N+](=O)[O-])c2sc3ccccc3c(=O)c12,28.5%
20,Cc1onc(-c2ccccc2)c1C(=O)N/N=C/c1cc(Cl)cc(Cl)c1O,33.1%
